Assay [1] is described as follows: NCI Yeast Anticancer Drug Screen. Data for the rad50 strain (AID 155).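 Further: 0% = growth of vehicle-only cultures of the same strain.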 Particulars: S. cerevisiae rad50 strain growth inhibition, active compounds read high. In short, it runs like this:
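Cells are treated with compound, grown, and their growth is then scored against vehicle-only cultures of the same repair-deficient yeast strain.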

Assay [2] is described as follows: NCI Yeast Anticancer Drug Screen. Data for the mec2-1 strain (AID 157). The following applies: S. cerevisiae mec2-1 strain, active compounds read high. In short, it runs like this:
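Test agents were screened against the mec2-1 yeast strain, with defined DNA repair or cell cycle alteration. Growth was scored as inhibition against vehicle-only controls.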

Assay [3] can be described thus: NCI Yeast Anticancer Drug Screen. Data for the sgs1 mgt1 strain (AID 161).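 Further: 0% = growth of cultures given vehicle only.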 The following applies: S. cerevisiae sgs1 mgt1 strain, active compounds read high. In short, it runs like this: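 Read-out: growth inhibition vs vehicle controls. Cells: mutant yeast strain deficient in DNA damage repair.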
Assay [4] in a line: NCI Yeast Anticancer Drug Screen. Data for the cln2 rad14 strain (AID 165).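 Further: 0% = growth equal to vehicle treated cultures.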 The following applies: S. cerevisiae cln2 rad14 strain, active compounds read high. In short, it runs like this:
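Growth of compound-exposed yeast (cln2 rad14 genotype) measured and expressed as inhibition relative to vehicle.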

A short description of assay [5]: NCI Yeast Anticancer Drug Screen. Data for the mlh1 rad18 strain (AID 175). Particulars: S. cerevisiae mlh1 rad18 strain growth inhibition, active compounds read high. The procedure, abridged: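 In this whole-cell yeast screen, a strain with altered DNA damage repair is challenged with compound, and its growth is measured against matched vehicle-treated controls.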
Assay [6] in a line: NCI Yeast Anticancer Drug Screen. Data for the bub3 strain (AID 167). The following applies: S. cerevisiae bub3 mutant strain, active compounds read high. The procedure, abridged: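 Part of a panel of yeast mutants defective in DNA damage repair or cell cycle regulation. Each strain is grown with compound, and inhibition is calculated relative to solvent-treated cultures.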
[7] abbreviates: at 5.0 µM (retest, dose inferred, filed as 0.5).
The mark [8] stands for this setting: at 50.0 µM (retest, dose inferred, filed as 5.0).

Structures are written as SMILES. This is part of a sample that, as a whole, favours compounds with a hit. Of some 79,000 tested, about 15% had one in any assay. A number with no mark means an inactive call. Calls of active or inactive are those of the source. No stated cut-off is given here; in the data, active means growth inhibition above about 70%; inactive means the rest.

With `Oc1ccc(C2CCc3ccccc32)cc1` (stereo unspecified), the growth inhibition in assay [1] (setting [7]) is -6%; in assay [1] (setting [8]), 98% (active); in assay [1] (at 50.0 µM), 99.6% (active); in assay [2] (setting [7]), -36%; in assay [2] (setting [8]), 98% (active); in assay [2] (at 50.0 µM) it was 99.8% (active). Also, the growth inhibition in assay [3] (setting [7]) is -7%; in assay [3] (setting [8]), 98% (active); in assay [3] (at 50.0 µM), 99.1% (active); in assay [4] (setting [7]) it was -11%; in assay [4] (setting [8]), 98% (active); in assay [4] (at 50.0 µM), 99.3% (active). The growth inhibition in assay [5] (setting [7]) was -7%; in assay [5] (setting [8]) it was 98% (active); in assay [5] (at 50.0 µM), 99.4% (active).

As for `O=P1(N2CCCCC2)N(Cc2ccc(Cl)cc2)CCCN1Cc1ccc(Cl)cc1`, the growth inhibition is 59% in assay [1] (setting [7]); 96% (active) in assay [1] (setting [8]); 82% (active) in assay [1] (at 50.0 µM); 65% in assay [2] (setting [7]); 97% (active) in assay [2] (setting [8]); 51.5% in assay [2] (at 50.0 µM). Also, the growth inhibition was 11% in assay [3] (setting [7]); 97% (active) in assay [3] (setting [8]); 29.1% in assay [3] (at 50.0 µM); 31% in assay [4] (setting [7]); 96% (active) in assay [4] (setting [8]); 63.2% in assay [4] (at 50.0 µM). For the same compound, the growth inhibition in assay [6] (setting [7]) is 49%; in assay [6] (setting [8]), 96% (active); in assay [6] (at 50.0 µM) it was 6.75%; in assay [5] (setting [7]) it was 69%; in assay [5] (setting [8]), 90% (active); in assay [5] (at 50.0 µM), 76.8% (active).

As for `COc1ccc(C2=C(Cl)C(=O)N(c3ccccc3C)C(=O)C2(Cl)Cl)cc1`, the growth inhibition in assay [1] (setting [7]) is 66%; in assay [1] (setting [8]), 95% (active); in assay [1] (at 50.0 µM), 94.3% (active); in assay [2] (setting [7]), 17%; in assay [2] (setting [8]) it was 97% (active); in assay [2] (at 50.0 µM), 97.8% (active). The growth inhibition was 83% (active) in assay [3] (setting [7]); 97% (active) in assay [3] (setting [8]); 97.9% (active) in assay [3] (at 50.0 µM); 24% in assay [4] (setting [7]); 94% (active) in assay [4] (setting [8]); 85.4% (active) in assay [4] (at 50.0 µM). Further, the growth inhibition is 44% in assay [6] (setting [7]); 95% (active) in assay [6] (setting [8]); 94.1% (active) in assay [6] (at 50.0 µM); 70% (active) in assay [5] (setting [7]); 93% (active) in assay [5] (setting [8]); 97.7% (active) in assay [5] (at 50.0 µM).

As to `O=[N+]([O-])c1ccc(C2=Nn3cnnc3SC2)o1`, the growth inhibition in assay [1] (setting [7]) is 2%; in assay [1] (setting [8]) it was 36%; in assay [1] (at 50.0 µM), 81.7% (active); in assay [2] (setting [7]), 5%; in assay [2] (setting [8]), 35%; in assay [2] (at 50.0 µM) it was 20.9%. The growth inhibition was 27% in assay [3] (setting [7]); 73% (active) in assay [3] (setting [8]); 80.8% (active) in assay [3] (at 50.0 µM); 1% in assay [4] (setting [7]); 29% in assay [4] (setting [8]); 78.5% (active) in assay [4] (at 50.0 µM). Also, the growth inhibition in assay [6] (setting [7]) is 4%; in assay [6] (setting [8]) it was 75% (active); in assay [6] (at 50.0 µM), 59.3%; in assay [5] (setting [7]), 18%; in assay [5] (setting [8]) it was 84% (active); in assay [5] (at 50.0 µM), 86.7% (active).

With `Cc1c(C)c(O)c2c(c1O)C(=O)C=C(Cl)C2=O`, the growth inhibition in assay [1] (setting [7]) was 99% (active); in assay [1] (setting [8]), 94% (active); in assay [1] (at 50.0 µM), 88.3% (active); in assay [2] (setting [7]), 100% (active); in assay [2] (setting [8]) it was 96% (active); in assay [2] (at 50.0 µM) it was 90.2% (active). The growth inhibition in assay [3] (setting [7]) is 100% (active); in assay [3] (setting [8]), 97% (active); in assay [3] (at 50.0 µM) it was 88.3% (active); in assay [4] (setting [7]), 45%; in assay [4] (setting [8]), 96% (active); in assay [4] (at 50.0 µM) it was 90.7% (active). The growth inhibition in assay [6] (setting [7]) was 99% (active); in assay [6] (setting [8]), 97% (active); in assay [6] (at 50.0 µM), 87.7% (active); in assay [5] (setting [7]), 99% (active); in assay [5] (setting [8]), 96% (active); in assay [5] (at 50.0 µM), 88.6% (active).

Consider `O=C1c2c(Br)sc(Br)c2[C@@H](NC(=O)C(F)(F)F)C1Br` (stereo partly specified), for which the growth inhibition in assay [1] (setting [7]) was 8%; in assay [1] (setting [8]), 99% (active); in assay [1] (at 50.0 µM), 89.3% (active); in assay [2] (setting [7]) it was 3%; in assay [2] (setting [8]), 97% (active); in assay [2] (at 50.0 µM), 81.2% (active). Besides, the growth inhibition in assay [3] (setting [7]) is 19%; in assay [3] (setting [8]), 99% (active); in assay [3] (at 50.0 µM), 97% (active); in assay [4] (setting [7]), -1%; in assay [4] (setting [8]) it was 93% (active); in assay [4] (at 50.0 µM) it was 28.1%. The growth inhibition in assay [6] (setting [7]) is -3%; in assay [6] (setting [8]) it was 94% (active); in assay [6] (at 50.0 µM), 80% (active); in assay [5] (setting [7]) it was 17%; in assay [5] (setting [8]), 99% (active); in assay [5] (at 50.0 µM) it was 91.8% (active).

On to `Nc1ccccc1Nc1c([N+](=O)[O-])cc(C(F)(F)F)cc1[N+](=O)[O-]`, for which the growth inhibition in assay [1] (setting [7]) is 53%; in assay [1] (setting [8]), 78% (active); in assay [1] (at 50.0 µM) it was 89.2% (active); in assay [2] (setting [7]), 41%; in assay [2] (setting [8]), 55%; in assay [2] (at 50.0 µM) it was 92.3% (active). Besides, the growth inhibition in assay [3] (setting [7]) was 48%; in assay [3] (setting [8]), 69%; in assay [3] (at 50.0 µM), 92.7% (active); in assay [4] (setting [7]), 42%; in assay [4] (setting [8]), 55%; in assay [4] (at 50.0 µM), 85.5% (active). Moreover, the growth inhibition in assay [6] (setting [7]) was 46%; in assay [6] (setting [8]), 61%; in assay [6] (at 50.0 µM), 91.4% (active); in assay [5] (setting [7]) it was 51%; in assay [5] (setting [8]) it was 76% (active); in assay [5] (at 50.0 µM) it was 90.5% (active).

`O=C1c2ccccc2C(=O)c2c(OCCOCCO)cccc21`: the growth inhibition is 6% in assay [1] (setting [7]); 70% (active) in assay [1] (setting [8]); 86.2% (active) in assay [1] (at 50.0 µM); 3% in assay [2] (setting [7]); 18% in assay [2] (setting [8]); 23.9% in assay [2] (at 50.0 µM). Further, the growth inhibition in assay [3] (setting [7]) is 2%; in assay [3] (setting [8]) it was 31%; in assay [3] (at 50.0 µM) it was 18%; in assay [4] (setting [7]), -3%; in assay [4] (setting [8]) it was 21%; in assay [4] (at 50.0 µM) it was 24.6%. The growth inhibition was 1% in assay [5] (setting [7]), 65% in assay [5] (setting [8]) and 39.6% in assay [5] (at 50.0 µM).

With `O=C(Nc1ccccc1)O/N=C1/CCCC/C1=C\c1ccccc1`, the growth inhibition in assay [1] (setting [7]) is 26%; in assay [1] (setting [8]), 77% (active); in assay [1] (at 50.0 µM) it was 88.4% (active); in assay [2] (setting [7]), 41%; in assay [2] (setting [8]) it was 85% (active); in assay [2] (at 50.0 µM) it was 90.1% (active). Also, the growth inhibition in assay [3] (setting [7]) is 57%; in assay [3] (setting [8]), 86% (active); in assay [3] (at 50.0 µM) it was 88.3% (active); in assay [4] (setting [7]) it was 65%; in assay [4] (setting [8]), 85% (active); in assay [4] (at 50.0 µM), 84.4% (active). Moreover, the growth inhibition in assay [5] (setting [7]) was 35%; in assay [5] (setting [8]), 88% (active); in assay [5] (at 50.0 µM), 84.1% (active).

`COC1=C2C[C@@H](C)C[C@@H](OC)[C@@H](O)[C@H](C)/C=C(\C)[C@@H](OC(N)=O)[C@H](OC)/C=C\C=C(/C)C(=O)NC(=CC1=O)C2=O`: the growth inhibition in assay [1] (setting [7]) is 61%; in assay [1] (setting [8]), 88% (active); in assay [1] (at 50.0 µM), 85.8% (active); in assay [2] (setting [7]), 81% (active); in assay [2] (setting [8]), 91% (active); in assay [2] (at 50.0 µM), 89.7% (active). In addition, the growth inhibition in assay [3] (setting [7]) was 86% (active); in assay [3] (setting [8]) it was 92% (active); in assay [3] (at 50.0 µM), 91.5% (active); in assay [4] (setting [7]) it was 56%; in assay [4] (setting [8]), 85% (active); in assay [4] (at 50.0 µM), 84.8% (active). The growth inhibition is 84% (active) in assay [6] (setting [7]); 88% (active) in assay [6] (setting [8]); 89.7% (active) in assay [6] (at 50.0 µM); 69% in assay [5] (setting [7]); 85% (active) in assay [5] (setting [8]); 90% (active) in assay [5] (at 50.0 µM).

These data come from PubChem BioAssay (NCI).
